From PubChem BioAssay AID431 (Sanford-Burnham Center for Chemical Genomics, 2006)
About 1,100 (1.7%) of roughly 63,000 compounds were called active. Shown is part of a subset that was picked to be rich in actives. Measured potencies and affinities stand elsewhere. A number with no mark means an inactive call.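 Rule for the calls: active = compounds whose percent cytotoxicity in the single-dose primary screen, scaled between solvent and toxic-drug controls, exceeds 50; inactive = the rest.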

Assay: cytotoxicity in KRAS-transformed pancreatic duct cells, primary screen, cell-based, fluorescence, HTS (AID 431);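 note: 0% = DMSO solvent wells and 100% = doxorubicin-treated wells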
Conditions: HPDE-C7K KRASV12 cells, Alamar Blue viability, 48 h; at 10 µM; stronger effect = higher value
`COc1ccc(-c2nnc(COc3ccc4ccccc4c3)o2)cc1OC` gave a cytotoxicity of -1.8%. With `Cc1cccc(OCC(=O)Nc2cc(C)ccc2O)c1` the cytotoxicity was -1.5%. `Cc1ccc(NC(=O)CSc2nccc(=O)[nH]2)c(S(=O)(=O)N2CCOCC2)c1` gave a cytotoxicity of 2.7%. For `Cc1oc(-c2cccc(Cl)c2)nc1CN1CCC(C(=O)N2CCN(c3ccccc3F)CC2)CC1`, the cytotoxicity was 62% (active). With `CCOc1ccccc1C(=O)N1CCN(c2cccc(Cl)c2)CC1` the cytotoxicity was 65.8% (active). In the case of `COc1cccc(N2CCN(Cc3coc4c(Cl)cc(Cl)cc4c3=O)CC2)c1`, the cytotoxicity is reported as 65% (active). For `O=C(N1CCOCC1)N1CCN(c2ccccn2)CC1`, the cytotoxicity was -19.2%. Compound `O=C(COC(=O)c1ccc2c(c1)OCO2)NCc1ccc(Cl)cc1` has a cytotoxicity of 8.3%. Work on `Cc1ccc(C(C)C)c(OCc2nnc3n2CCCCC3)c1` yielded a cytotoxicity of -8.3%. `COc1ccc(Cl)cc1S(=O)(=O)n1nnc2ccccc21` showed a cytotoxicity of 4.4%. For `CCNC(=O)C1CC(=O)N(Cc2ccc3c(c2)OCO3)C(=Nc2ccc(OCC)cc2)S1` (configuration not stated), the cytotoxicity was 10%. `OC(COc1ccc(Cl)cc1)CN1C2=NCCCN2c2ccccc21` (configuration not stated) gave a cytotoxicity of 6.4%. For `COc1ccc(NC(=O)N2CCCC(c3nc(-c4ccc(C(C)C)cc4)no3)C2)cc1` (configuration not stated), the cytotoxicity was 65.6% (active). Work on `O=C(Nc1ccc2ccccc2c1)c1cccnc1` yielded a cytotoxicity of 0.5%. `Oc1c(CN2CCOCC2)cc(COCc2ccccc2)c2cccnc12` gave a cytotoxicity of 30.7%. In the case of `Cc1cccc(Nc2nc(NCc3ccco3)nc(N3CCOCC3)n2)c1`, the cytotoxicity is reported as 63.9% (active). With `COC(=O)c1ccc(OCC(=O)c2ccc(O)cc2O)cc1` the cytotoxicity was 0.1%. With `O=c1oc2cc(O)ccc2c2c1CCCC2` the cytotoxicity was 30.5%. For `COc1cc(C2C(C(C)=O)=C(O)C(=O)N2CCc2ccc(OC)c(OC)c2)ccc1O` (configuration not stated), the cytotoxicity was 1.7%. Compound `CCOC(=O)c1ccccc1NC(=O)CN(c1ccccc1OC)S(C)(=O)=O` has a cytotoxicity of -1.1%. `CCOC(=O)c1ccc(NC(=O)CCc2ccc(CC)o2)cc1` gave a cytotoxicity of 8.4%. `CCN(CC)C(=O)Oc1ccc2c(=O)c(-c3ccc(OC)cc3)c(C)oc2c1` showed a cytotoxicity of 4.7%. For `Cc1cccnc1Nc1nc(-c2ccc(O)cc2O)cs1`, the cytotoxicity was 78% (active). For `CCCCNC(=O)c1c(N)n(/N=C/c2cccnc2)c2nc3ccccc3nc12`, the cytotoxicity was 12.3%. `Cc1ccc2nc(NC3=NCN(Cc4ccc5c(c4)OCO5)CN3)nc(C)c2c1` showed a cytotoxicity of 12.9%. Compound `Cc1nn(Cc2ccccc2Cl)c(C)c1NC(=O)C1C2CCC(O2)C1C(=O)O` (configuration not stated) has a cytotoxicity of 0.4%. For `CCCCC(=O)Nc1cccc2c1C(=O)N(c1ccccc1)C2=O`, the cytotoxicity was -0.9%. In the case of `CCOc1cccc(C(=O)Nc2ccc(N(CC)CC)cc2)c1`, the cytotoxicity is reported as 87.5% (active). With `Nc1nonc1C(=O)NCCNCc1cc(Br)ccc1OCc1ccc(F)cc1` the cytotoxicity was 54% (active). `O=C(CSc1nn(-c2ccccc2)c(=S)s1)Nn1cnnc1` gave a cytotoxicity of -11.8%. Compound `CCNS(=O)(=O)c1ccc(OCCNS(C)(=O)=O)cc1` has a cytotoxicity of -2.5%. `COc1ccc(OC)c(S(=O)(=O)N2CCc3ccccc32)c1` showed a cytotoxicity of 18.5%. For `COCc1cc(=O)[nH]c(Nc2nc3ccc(C)cc3o2)n1`, the cytotoxicity was 50.7% (active). Work on `CCN(CC)CCCNC(=O)Cn1cc2c(n1)CCC(C)C2` (configuration not stated) yielded a cytotoxicity of 3.7%. For `Cc1cc(NC(=O)C23CCC(C)(C(=O)O2)C3(C)C)no1` (configuration not stated), the cytotoxicity was 1.7%. In the case of `CCN(CC)CCNc1nc2c(c(=O)[nH]c(=O)n2C)n1CC(O)COc1ccc(Cl)cc1Cl` (configuration not stated), the cytotoxicity is reported as 10.6%. `Fc1ccc(Br)cc1C1C=C(c2cccnc2)Nc2ncnn21` (configuration not stated) gave a cytotoxicity of 10.9%. Work on `Cc1onc(-c2ccccc2Cl)c1C(=O)Oc1cc(N)n(S(=O)(=O)c2ccc(F)cc2)n1` yielded a cytotoxicity of 36.8%. `Cc1cccc(NC(=O)c2cc3c(n(-c4ccccc4)c2=O)CCCC3=O)n1` gave a cytotoxicity of 20%. For `Cc1cc(NC(=O)c2ccc(Cn3nc(C)c(Br)c3C)o2)no1`, the cytotoxicity was 6.8%. Compound `CCc1ccc(-c2nc(CN3CCCC(C(=O)NCCc4ccc(OC)c(OC)c4)C3)c(C)o2)cc1` (configuration not stated) has a cytotoxicity of 5.5%. Work on `COC(=O)c1ccc(C)c(NS(=O)(=O)c2ccc(NC(C)=O)cc2)c1` yielded a cytotoxicity of 4.5%. For `CC1CCN(S(=O)(=O)c2ccc3[nH]cc(C(=O)NCCN4CCOCC4)c(=O)c3c2)CC1`, the cytotoxicity was 57.8% (active). Work on `CNCCCN1c2ccccc2CCc2ccccc21` yielded a cytotoxicity of 17.5%. Work on `COc1cccc(NC(=O)CSC2=C(C#N)C(c3ccco3)C3=C(CCCC3=O)N2)c1` (configuration not stated) yielded a cytotoxicity of 15.3%. Compound `CCC(NC(C)C)C(O)c1ccc(O)c(O)c1` (configuration not stated) has a cytotoxicity of 2.8%. Work on `Cc1nc(C)c(-c2csc(NCc3ccco3)n2)s1` yielded a cytotoxicity of -14.9%. Work on `CC(C)(C)NC(=O)Cn1c(SCC(=O)N2CCCCCC2)nc2ccccc21` yielded a cytotoxicity of -0.2%. Compound `CCN1CCN(Cc2cc(=O)oc3ccc(Cl)cc23)CC1` has a cytotoxicity of -11%. `COc1cc2nc(-c3ccccc3)nc(N3CCCC3)c2cc1OC` showed a cytotoxicity of 27.3%. With `CCC(=O)Oc1ccc(-c2nc(-c3cccnc3)no2)cc1` the cytotoxicity was -6.1%. For `COc1ccc(NC(=O)CSc2nnc(-c3ccccc3)n2Cc2ccco2)c(OC)c1`, the cytotoxicity was -5.5%. With `O=C1c2oc3ccc(F)cc3c(=O)c2C(c2ccncc2)N1CCN1CCOCC1` (configuration not stated) the cytotoxicity was -11.5%. In the case of `COc1ccccc1-c1cc(C(=O)Nc2cccnc2)no1`, the cytotoxicity is reported as 71.3% (active). Compound `CSc1nc(N2CCN(CCO)CC2)c2sc3nc(-c4ccco4)c4c(c3c2n1)CCC4` has a cytotoxicity of 4.4%. `COc1ccc(-c2nnc(-c3cccs3)o2)cc1OC` showed a cytotoxicity of 7.2%. Work on `COCCNC(=O)c1ccc(NS(C)(=O)=O)cc1` yielded a cytotoxicity of -8%. Compound `O=C(C1CC1)N1CCc2cc(Br)cc(S(=O)(=O)NCCCN3CCCC3)c21` has a cytotoxicity of 1.3%. Work on `CN(C)CC(=O)c1ccc(-c2ccccc2)cc1` yielded a cytotoxicity of -1.7%. Compound `COc1ccc(CNC(=O)CSc2nc3nc(C)cc(C)n3n2)cc1` has a cytotoxicity of 1.6%. For `COCCN(CCOC)S(=O)(=O)c1ccc(C(=O)Nc2nnc(C)o2)cc1`, the cytotoxicity was -7.3%. `CCOC(=O)c1ccc(Oc2nc(NC)nc(SC)n2)cc1` showed a cytotoxicity of -5.1%. For `Cc1cccc(Cn2cnc3c(nnn3Cc3ccc(Cl)cc3)c2=O)c1`, the cytotoxicity was -2.1%. Compound `COc1ccc(CCNc2c(C)c(C)nc3ncnn23)cc1` has a cytotoxicity of 33.4%. For `N#CC1=C2SCN(c3ccccc3)CN2C(=O)CC1c1cccs1` (configuration not stated), the cytotoxicity was 2.6%. In the case of `O=S(=O)(Nc1cccc2cccnc12)c1ccc(S(=O)(=O)N2CCCC2)cc1`, the cytotoxicity is reported as 70.3% (active). `N#Cc1nc(COc2ccccc2F)oc1N1CCCCCC1` showed a cytotoxicity of -5.8%. Compound `Cc1cc(C(=O)NCCCN2CCN(C3CCCCC3)CC2)n(-c2ccccc2)n1` has a cytotoxicity of -1%. For `COc1ccc(NC(=O)c2cc(-c3ccccc3OC)on2)cc1`, the cytotoxicity was 38.7%. With `c1cc(CNc2ccc3c(c2)OCO3)ccn1` the cytotoxicity was -0.7%. With `Cc1c(C(=O)OCC(C)C)[nH]c2c1C(=O)CC(c1ccco1)C2` (configuration not stated) the cytotoxicity was 66.2% (active). Work on `O=C(NCC1CCCO1)c1sc(=S)n2c1[nH]c(=O)c1ccc(C(=O)N3CCCCC3)cc12` (configuration not stated) yielded a cytotoxicity of 5.2%. In the case of `COc1ccccc1-n1cnc2cc(NCc3ccco3)ccc21`, the cytotoxicity is reported as 66.4% (active). With `Cc1cccc(-n2nnc(C(=O)Nc3ccc(F)cc3)c2N)c1` the cytotoxicity was 4.2%. In the case of `COc1ccc2[nH]c(=O)c(CN(Cc3ccco3)C(=O)c3ccccc3)cc2c1`, the cytotoxicity is reported as -1.9%. Work on `Cn1c(COc2ccccc2)nnc1SCCN1CCOCC1` yielded a cytotoxicity of -8.5%. Compound `O=C(CC(c1ccccc1)c1cc(Cl)ccc1O)N1CCOCC1` (configuration not stated) has a cytotoxicity of 10.5%. For `O=C(Nc1nnc(C2CC2)o1)c1ccc(S(=O)(=O)N2CCCc3ccccc32)cc1`, the cytotoxicity was 60.6% (active). For `CCOc1ccc(NS(=O)(=O)c2ccc(SC)cc2)cc1`, the cytotoxicity was 8.6%. Work on `CCNc1sc(C(=O)c2cccs2)c(N)c1C#N` yielded a cytotoxicity of -11.8%. `COc1ccc(OC)c(NC(=O)CSc2nnc(Cn3c(=O)sc4ccccc43)n2C)c1` gave a cytotoxicity of 4.6%. `CCc1nnc(NC(=O)c2ccc(NS(=O)(=O)c3ccccc3)cc2)s1` showed a cytotoxicity of -18.3%. For `O=C(Nc1ccc(S(=O)(=O)N2CCCCC2)cc1)c1ccncc1`, the cytotoxicity was -7.1%. In the case of `CCOC(=O)c1cccc(Nc2nc(C)cc(C)n2)c1`, the cytotoxicity is reported as 0.1%. Work on `CSc1nnc([C@H](C)NC(=O)OC(C)(C)C)o1` yielded a cytotoxicity of -22.1%. Compound `Cc1cc(Nc2ccc(Br)cc2F)n2nc(C)nc2n1` has a cytotoxicity of 3.9%. `CCCC(C(=O)NCc1ccco1)N(C(=O)CNS(=O)(=O)c1ccc(Cl)cc1)C1CCCC1` (configuration not stated) gave a cytotoxicity of 2.5%. Compound `Cc1cc(C(=O)CN2C(=O)NC(c3ccccc3)(c3ccccc3)C2=O)c(C)n1Cc1ccco1` has a cytotoxicity of 3.5%. `CCCOC(=O)Nc1nc2ccccc2o1` showed a cytotoxicity of -0.4%. In the case of `Cc1ccc2nc(NC3=NCN(Cc4ccco4)CN3)nc(C)c2c1`, the cytotoxicity is reported as 8.2%. With `COC(=O)c1ccc(S(=O)(=O)N2C3CCC2CC(NC(=O)NC2CCCCC2)C3)cc1` (configuration not stated) the cytotoxicity was -5.3%. For `CCOC(=O)c1cnn(-c2ccccc2)c1NC(=O)c1cccs1`, the cytotoxicity was 0.1%. `CCOC(=O)C1=C(N2CCCCC2)c2cc3c(n2C1=O)CCCC3` gave a cytotoxicity of 3.2%. For `CCOC(=O)c1ccc(NC(=O)CN2CCc3ccccc3C2)cc1`, the cytotoxicity was 53.1% (active). For `COC(=O)c1ccc(NC(=O)c2sc3nc(-c4ccccc4)cn3c2C)cc1`, the cytotoxicity was -6.6%. Work on `Cc1cc(NC(=O)c2c(F)c(F)c(F)c(F)c2F)no1` yielded a cytotoxicity of -11.5%. Compound `COc1ccc(C2/C(=C(/O)c3ccc(C)cc3)C(=O)C(=O)N2C)cc1` (configuration not stated) has a cytotoxicity of -6.1%.
